A short description of assay [1]: qHTS RealTime-Glo MT Cell Viability Assay in HEK293 cells - 16 hour (AID 1224872). Also: nearly all actives have a fitted effect of over 50% in size. Also: potency is read from the fitted curve at half-maximal effect. Put shortly:
(§1)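 Assay medium contained NanoLuc luciferase plus cell-permeant prosubstrate, added with HEK293 cells at 600 cells/well. After 5 h at 37 C/5% CO2 compounds were added; plates stayed at 37 C for 40 h with serial luminescence reads.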
(In general: Quantitative high-throughput screening tests each substance at several concentrations.)

Assay [2] is described as follows: qHTS RealTime-Glo MT Cell Viability Assay in HepG2 cells - 8 hour (AID 1224873). Also: nearly all actives have a fitted effect of over 55% in size. Also: potency is read from the fitted curve at half-maximal effect. In a few lines:
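HepG2 cells (600/well) mixed with RealTime-Glo MT reagent, settled 5 h at 37 C/5% CO2 before compound addition. Nonlytic NanoLuc luminescence from viable-cell prosubstrate reduction read repeatedly during 40 h treatment at 37 C.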

The nature of assay [3]: A CellTox Green Cytotoxicity Assay to monitor cytotoxicity in HEK293 cells - 24 hour (AID 1224875). Also: nearly all actives have a fitted effect of over 45% in size. Also: potency is read from the fitted curve at half-maximal effect. In a few lines: (§2)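 Tox21 screen in HEK293: membrane-impermeant cyanine dye fluoresces on binding dead-cell DNA; compound pinned 5 h post-seeding, plates held at 37 C, signal read repeatedly through 40 h.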
A short description of assay [4]: A CellTox Green Cytotoxicity Assay to monitor cytotoxicity in HepG2 cells - 16 hour (AID 1224876). Also: nearly all actives have a fitted effect of over 45% in size. Also: potency is read from the fitted curve at half-maximal effect. Put shortly: (§3)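 Measurements at 0, 8, 16, 24, 32 and 40 h of treatment captured CellTox Green fluorescence in HepG2 cells that had been co-plated with reagent and preincubated 5 h at 37 C/5% CO2.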
Assay [5] is described as follows: qHTS RealTime-Glo MT Cell Viability Assay in HepG2 cells - 32 hour (AID 1224877). Also: nearly all actives have a fitted effect of over 55% in size. Also: potency is read from the fitted curve at half-maximal effect. Put shortly:
(§4)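 qHTS, HepG2, 600 cells/well, RealTime-Glo (NanoLuc + prosubstrate) added with cells; 5 h preincubation; DMSO compound addition; 37 C; luminescence at 0/8/16/24/32/40 h.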

Assay [6] can be described thus: A CellTox Green Cytotoxicity Assay to monitor cytotoxicity in HepG2 cells - 40 hour (AID 1224879). Also: nearly all actives have a fitted effect of over 40% in size. Also: potency is read from the fitted curve at half-maximal effect. Put shortly:
as §3

The nature of assay [7]: qHTS RealTime-Glo MT Cell Viability Assay in HEK293 cells - 0 hour (AID 1224880). Also: top concentration of the series differs between compounds; nearly all actives have a fitted effect of over 45% in size. Put shortly:
(§5)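 HEK293 + NanoLuc + prosubstrate, 600 cells/well; 5 h, 37 C/5% CO2; compound 23 nL in DMSO by pintool; 37 C; luminescence read at 0, 8, 16, 24, 32 and 40 h time points.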

The nature of assay [8]: A CellTox Green Cytotoxicity Assay to monitor cytotoxicity in HepG2 cells - 0 hour (AID 1224882). Also: nearly all actives have a fitted effect of over 35% in size. In a few lines: as §3
A short description of assay [9]: A CellTox Green Cytotoxicity Assay to monitor cytotoxicity in HepG2 cells - 32 hour (AID 1224883). Also: nearly all actives have a fitted effect of over 50% in size. Also: potency is read from the fitted curve at half-maximal effect. Put shortly: as §3
Assay [10] is described as follows: A CellTox Green Cytotoxicity Assay to monitor cytotoxicity in HEK293 cells - 8 hour (AID 1224884). Also: nearly all actives have a fitted effect of over 35% in size. In a few lines: as §2
Assay [11] can be described thus: qHTS RealTime-Glo MT Cell Viability Assay in HepG2 cells - 16 hour (AID 1224885). Also: nearly all actives have a fitted effect of over 50% in size. Also: potency is read from the fitted curve at half-maximal effect. Put shortly: as §4
The nature of assay [12]: qHTS RealTime-Glo MT Cell Viability Assay in HEK293 cells - 24 hour (AID 1224886). Also: nearly all actives have a fitted effect of over 50% in size. Also: potency is read from the fitted curve at half-maximal effect. Put shortly: as §1
Assay [13] in a line: qHTS RealTime-Glo MT Cell Viability Assay in HEK293 cells - 8 hour (AID 1224887). Also: nearly all actives have a fitted effect of over 50% in size. Also: potency is read from the fitted curve at half-maximal effect. Put shortly: as §5
A short description of assay [14]: A CellTox Green Cytotoxicity Assay to monitor cytotoxicity in HEK293 cells - 16 hour (AID 1224888). Also: nearly all actives have a fitted effect of over 35% in size. Also: potency is read from the fitted curve at half-maximal effect. Put shortly: as §2
A short description of assay [15]: qHTS RealTime-Glo MT Cell Viability Assay in HepG2 cells - 0 hour (AID 1224889). Also: nearly all actives have a fitted effect of over 50% in size. In a few lines:
as §4

Assay [16] is described as follows: A CellTox Green Cytotoxicity Assay to monitor cytotoxicity in HepG2 cells - 8 hour (AID 1224890). Also: nearly all actives have a fitted effect of over 45% in size. Also: potency is read from the fitted curve at half-maximal effect. Put shortly:
as §3

Assay [17] can be described thus: qHTS assay to identify small molecule antagonists of the estrogen receptor alpha (ER-alpha) signaling pathway using the BG1 cell line in the presence of 0.1 nM 17-beta-estradiol - cell viability counter screen (AID 1259241). Also: nearly all actives have a fitted effect of over 40% in size. In a few lines:
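Cytotoxicity counter-screen: live-cell protease activity measured by fluorescence (30 min reagent step) in the same wells. Cells were VM7Luc4E2 with endogenous ER-alpha and ERE-driven luciferase, treated 22 hr at 37C alongside 0.1 nM 17beta-estradiol final.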

Assay [18] can be described thus: qHTS RealTime-Glo MT Cell Viability Assay in HEK293 cells - 40 hour (AID 1224874). Also: nearly all actives have a fitted effect of over 50% in size. Also: potency is read from the fitted curve at half-maximal effect. As to conditions: RealTime-Glo luminescence; max response: stronger effect = lower value. Put shortly: as §5
Assay [19] is described as follows: A CellTox Green Cytotoxicity Assay to monitor cytotoxicity in HEK293 cells - 32 hour (AID 1224881). Also: nearly all actives have a fitted effect of over 40% in size. Also: potency is read from the fitted curve at half-maximal effect. Put shortly: as §2
Assay [20] can be described thus: A CellTox Green Cytotoxicity Assay to monitor cytotoxicity in HepG2 cells - 24 hour (AID 1224878). Also: nearly all actives have a fitted effect of over 45% in size. In a few lines:
as §3

A number with no mark means an inactive call. Inconclusive results are not listed. Active and inactive are the calls of the source. Calls follow the shape of the dose curve; as a rule, active = well fitted curve in the direction sought with a large enough effect in the repeat runs; inconclusive = weak or mixed curves; inactive = no such curve, though single readings can be large; an effect the other way counts as inactive or inconclusive.
% is scaled to controls: 0 for no effect and ±100 for the full control effect.

On to `Cc1ccc(O)c2ncccc12`, for which the Potency result in assay [1], in assay [2], in assay [3], in assay [4], in [5] and in assay [7] was “inactive” each time. The Potency result in assay [8], in assay [10], in assay [11], in [12], in [13] and in assay [14] was “inactive” throughout. In addition, the Potency result in assay [15], in assay [16] and in assay [17] was “inactive” throughout. The Potency in assay [6] was 7.56 µM (active); in assay [9], 8.49 µM (active).

As for `CCC1=C[C@@H]2CN(C1)Cc1c([nH]c3ccccc13)[C@@](C(=O)OC)(c1cc3c(cc1OC)N(C)[C@H]1[C@@](O)(C(=O)OC)[C@H](OC(C)=O)[C@]4(CC)C=CCN5CC[C@]31[C@@H]54)C2`, the Potency is 23.9 µM (active) in assay [1] and 0.0067 µM (active) in [18]. The Potency result in assay [3], in assay [6], in assay [7], in assay [19], in [8] and in [9] was “inactive” each time. The Potency result in assay [10], in assay [14], in assay [15] and in assay [16] was “inactive” each time.

For `NC(=O)CC[C@@H]1NC(=O)[C@H](Cc2ccccc2)NC(=O)[C@H](Cc2ccc(O)cc2)NC(=O)CCSSC[C@@H](C(=O)N2CCC[C@H]2C(=O)N[C@@H](CCCN=C(N)N)C(=O)NCC(N)=O)NC(=O)[C@H](CC(N)=O)NC1=O`, the Potency result in assay [1], in assay [2], in [3], in [4], in assay [5] and in [20] was “inactive” throughout. Further, the Potency result in assay [6], in [7], in assay [8], in assay [9], in [11] and in assay [12] was “inactive” each time. Also, the Potency result in assay [13], in assay [14], in [15], in assay [16] and in assay [17] was “inactive” in each case.

With `O=C(OCC1CO1)C1CCCCC1C(=O)OCC1CO1` (configuration not stated), the Potency entry in assay [1], in assay [2], in assay [3], in [4], in [5] and in assay [20] was “inactive” throughout. Moreover, the Potency result in assay [6], in assay [7], in [8], in assay [9], in [10] and in [11] was “inactive” each time. In addition, the Potency result in [12], in [13], in assay [14] and in assay [16] was “inactive” each time.

Take `C[C@@H]1C[C@H]2[C@@H]3CCC4=CC(=O)C=C[C@]4(C)[C@@]3(Cl)[C@@H](O)C[C@]2(C)[C@@]1(OC(=O)c1ccco1)C(=O)CCl`: the Potency entry in assay [1], in assay [3], in assay [4], in assay [20], in [6] and in [7] was “inactive” in each case. Moreover, the Potency result in [8], in [9], in assay [12], in assay [13], in [14] and in assay [16] was “inactive” each time. The Potency result in [17] was “inactive”. Also, the max response in assay [18] is -19.5%.

Turning to `CC[C@H]1O[C@]2(CC[C@@H]1C)C[C@@H]1C[C@@H](C/C=C(\C)C[C@@H](C)/C=C/C=C3\CO[C@@H]4[C@H](O)C(C)=C[C@@H](C(=O)O1)[C@]34O)O2`, the Potency in assay [1] is 38.5 µM (active); in assay [2], 48.5 µM (active); in [3], 48.5 µM (active); in [4], 48.5 µM (active); in assay [5], 43.3 µM (active); in assay [6] it was 27.3 µM (active). Moreover, the Potency was 48.5 µM (active) in assay [19]; 27.3 µM (active) in assay [9]; 43.3 µM (active) in [11]; 34.4 µM (active) in [12]; 43.3 µM (active) in assay [13]; 48.5 µM (active) in assay [14]. For the same compound, the Potency in assay [16] is 48.5 µM (active). Also, the Potency result in assay [7], in assay [8], in assay [10] and in assay [17] was “inactive” in each case.

In the case of `c1cc(C(c2ccc(OCC3CO3)cc2)c2ccc(OCC3CO3)cc2)ccc1OCC1CO1` (configuration not stated), the Potency entry in assay [1], in assay [2], in assay [3], in [4], in [20] and in [6] was “inactive” each time. The Potency entry in assay [7], in assay [8], in assay [9], in assay [10], in assay [14] and in [15] was “inactive” each time. The Potency result in assay [16] and in [17] was “inactive” throughout.

The values are drawn from PubChem BioAssay (Tox21).
